From paper PMC5540273 (PLoS ONE, 2017)
Values joined by “and” are separate entries in the source; they are usually repeats but may differ in a detail not shown here. Equal entries are not always repeated. Where two headings read alike, the source gives them in different places.

Tests used:
[1] = tested on: T1, LKB1; settings: concentration: 1 μM, replicates: in singlicate, n = 1
T1 construct: gene STK11

[2] = tested on: T2, LOK; settings: concentration: 1 μM, replicates: in singlicate, n = 1
T2 construct: gene STK10

[3] = tested on: LRRK2; settings: concentration: 1 μM, replicates: in singlicate; n = 1
[4] = tested on: LTK; settings: concentration: 1 μM, replicates: in singlicate; n = 1
[5] = tested on: LYN; settings: concentration: 1 μM, replicates: in singlicate, n = 1
[6] = tested on: T3, LZK; settings: concentration: 1 μM, replicates: in singlicate, n = 1
T3 construct: gene MAP3K13

[7] = tested on: MAK; settings: concentration: 1 μM, replicates: in singlicate, n = 1
[8] = tested on: MAP3K15; settings: concentration: 1 μM, replicates: in singlicate, n = 1
[9] = tested on: MAP3K1; settings: concentration: 1 μM, replicates: in singlicate, n = 1
[10] = tested on: MAP3K2; settings: concentration: 1 μM, replicates: in singlicate, n = 1
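Further: KINOMEscan kinase panel screen.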

Row | SMILES | %Inh [1] [%] | %Inh [2] [%] | %Inh [3] [%] | %Inh [4] [%] | %Inh [5] [%] | %Inh [6] [%] | %Inh [7] [%] | %Inh [8] [%] | %Inh [9] [%] | %Inh [10] [%] | %Inh ([1]; 1 µM) | %Inh ([2]; 1 µM) | %Inh ([5]; 1 µM) | %Inh ([6]; 1 µM) | %Inh ([7]; 1 µM) | %Inh ([8]; 1 µM) | %Inh ([9]; 1 µM) | %Inh ([10]; 1 µM)
1 | N#Cc1ccc(Oc2ccc(Nc3ncnc4cc[nH]c34)cc2Cl)cc1 | 29 | 18 | 0 | 6 | 0 | 0 | 13 | 43 | 0 | 9 |  |  |  |  |  |  |  | 
2 | Oc1ccc2ncnc(Nc3ccc(OCc4ccccc4)cc3)c2c1 [GI262866] | 0 | 0 | 48 | 82 | 0 | 0 | 13 | 20 | 5 | 0 |  |  |  |  |  |  |  | 
3 | Nc1nc(-c2ccc3c(N)n[nH]c3c2)cc(N2CCCCC2)n1 [GSK2228768] | 0 | 0 | 0 | 0 | 0 | 0 | 17 | 0 | 0 | 0 |  |  |  |  |  |  |  | 
4 | CS(=O)(=O)CCNCc1ccc(-c2ccc3ncnc(Nc4ccc(OCc5ccccc5)c(Cl)c4)c3c2)o1.Cl [GW574783] | 0 | 58 | 22 | 25 | 0 | 26 | 12 | 5 | 15 | 0 |  |  |  |  |  |  |  | 
5 | O=C(c1ccc(-c2cc(-c3c[nH]nc3-c3ccccn3)ccn2)cc1)N1CCCC1 [GW792479] | 0 | 0 | 10 | 0 | 0 | 0 | 0 | 0 | 0 | 0 |  |  |  |  |  |  |  | 
6 | CN1c2ccc(-c3ccc(C(=O)NCCO)cc3)cc2-c2[nH]ncc2S1(=O)=O | 21 | 31 | 73 | 9 | 22 | 0 | 0 | 11 | 9 | 36 |  |  |  |  |  |  |  | 
7 | O=C(NCCCN1CCCC1=O)c1cnc(NCc2cc(Cl)ccc2Cl)nc1NC1CCNCC1 | 0 | 4 | 0 | 0 | 1 | 0 | 84 | 0 | 0 | 79 |  |  |  |  |  |  |  | 
8 | Clc1cc(Nc2ncnc3cc[nH]c23)ccc1OCc1ccccn1 | 10 | 30 | 0 | 14 | 15 | 0 | 42 | 46 | 7 | 2 |  |  |  |  |  |  |  | 
9 | Cc1ccc(C)c(NC(=O)NCCNc2ccnc(Nc3ccc(F)cc3)n2)c1 [GSK1379878] | 14 | 0 | 0 | 0 | 0 | 0 | 22 | 0 | 0 | 0 |  |  |  |  |  |  |  | 
10 | Cl.Fc1ccccc1COc1ccc(Nc2ncnc3ccc(-c4nnc(C(F)(F)F)o4)cc23)cc1Cl [GW424170] | 12 | 0 | 0 | 0 | 0 | 0 | 10 | 0 | 0 | 0 |  |  |  |  |  |  |  | 
11 | Cl.O=S(=O)(c1cccc(F)c1)c1ccc(Nc2ncnc3cc(Br)sc23)cc1Cl [GSK306886] | 10 | 6 | 0 | 0 | 0 | 0 | 10 | 0 | 24 | 7 |  |  |  |  |  |  |  | 
12 | Fc1cccc(COc2ccc(Nc3ncnc4sc(-c5ccc[nH]5)cc34)cc2Cl)c1 [GW707818] | 17 | 28 | 0 | 1 | 0 | 82 | 36 | 0 | 4 | 0 |  |  |  |  |  |  |  | 
13 | Clc1ccc(-c2cc(-c3c[nH]nc3-c3ccccn3)ccn2)cc1 [GW681251] | 0 | 30 | 46 | 0 | 0 | 0 | 14 | 0 | 26 | 3 |  |  |  |  |  |  |  | 
14 | COc1ccc(-c2nc3n(c2-c2ccncc2)CCC3)cc1 [SKF-104493] |  |  | 0 | 2 |  |  |  |  |  |  | 27% and 21% | 19% and 11% | 9% and 0% | 0% and 5% | 19% and 0% | 3% and 4% | 11% and 1% | 6% and 0%
15 | C[C@@H]1CCN(C(=O)CO)C[C@@H]1N(C)c1ncnc2[nH]ccc12 | 0 | 5 | 0 | 27 | 8 | 10 | 0 | 0 | 0 | 0 |  |  |  |  |  |  |  | 
16 | COc1cc2c(Nc3cccc(NC(=O)c4ccccc4)c3)ncnc2cc1OCCCN1CCOCC1 [GSK223810] | 0 | 10 | 0 | 0 | 90.3 | 0 | 0 | 0 | 0 | 6 |  |  |  |  |  |  |  | 
17 | CCn1c(-c2ccncc2)nc2cnccc21 [SB-735216] | 0 | 0 | 0 | 0 | 19 | 59 | 12 | 47 | 10 | 6 |  |  |  |  |  |  |  | 
